PubChem BioAssay (EPA / NIEHS)
Activity calls are given as the source filed them. How the source made its calls: active means hit-call score of the fitted dose curve at least 0.9, where 1 is the maximum; inactive means score below 0.9.

Assays:
[1] = read-out: Matrix Metallopeptidase 1 (MMP1), MMP1 (gene 4312); assay: BSK_hDFCGF_MMP1: BioMAP Diversity Plus: hDFCGF Assay for Matrix Metallopeptidase 1 (MMP1) Biomarker Activity (AID 2283064); conditions: primary human foreskin fibroblasts; actives raise or lower the signal
How it was run: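 Primary human foreskin fibroblasts exposed to chemicals for 24 h; MMP1 measured by ELISA. Cytotoxicity tracked by SRB staining in parallel cultures; bidirectional fit relative to DMSO.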

[2] = read-out: Plasminogen activator inhibitor-1 (PAI1), SERPINE1 (gene 5054); assay: BSK_hDFCGF_PAI1: BioMAP Diversity Plus: hDFCGF Assay for Plasminogen activator inhibitor-1 (PAI1) Biomarker Activity (AID 2283066); conditions: primary human foreskin fibroblasts; actives raise or lower the signal
How it was run: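 Human foreskin fibroblasts in the hDFCGF system were dosed with compound for 24 h; PAI-1 was quantified by ELISA. Bidirectional curve fitting used DMSO as negative control and baseline.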

[3] = read-out: Intercellular Adhesion Molecule 1 (ICAM1), ICAM1 (gene 3383); assay: BSK_KF3CT_ICAM1: BioMAP Diversity Plus: KF3CT Assay for Intercellular Adhesion Molecule 1 (ICAM1) Biomarker Activity (AID 2283067); conditions: primary human keratinocytes with fibroblasts; actives raise or lower the signal
How it was run: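 Cell-surface ICAM-1 was measured by ELISA 24 h after dosing primary human skin keratinocytes co-cultured with fibroblasts. Parallel SRB staining tracked overt cytotoxicity. Gain or loss of signal was fitted relative to DMSO.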

[4] = read-out: Interferon-gamma inducible Protein 10 (IP10), CXCL10 (gene 3627); assay: BSK_KF3CT_IP10: BioMAP Diversity Plus: KF3CT Assay for Interferon-gamma inducible Protein 10 (IP10) Biomarker Activity (AID 2283068); conditions: primary human keratinocytes with fibroblasts; actives raise or lower the signal
How it was run: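 In a primary skin co-culture of keratinocytes and fibroblasts, IP-10 is quantified by ELISA at 24 h after dosing. SRB staining of parallel wells monitors overt toxicity. Curves are fitted both directions against DMSO.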

[5] = BSK_KF3CT_SRB: Viability Assessment in the BioMAP Diversity Plus: KF3CT Assay (AID 2283069); conditions: primary human keratinocytes with fibroblasts;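 further: total protein by sulforhodamine B staining as a cytotoxicity measure; read 24 h after compound addition; fitted for both signal gain and loss against DMSO baseline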
How it was run: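 Human keratinocyte and foreskin fibroblast co-culture exposed to chemical for 24 h. Total protein measured in parallel cultures by 0.1% sulforhodamine B staining after 10% TCA fixation, read at 560 nm; bidirectional fit relative to DMSO.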

[6] = read-out: Interleukin-1 alpha (IL1a), IL1A (gene 3552); assay: BSK_KF3CT_IL1a: BioMAP Diversity Plus: KF3CT Assay for Interleukin-1 alpha (IL1a) Biomarker Activity (AID 2283070); conditions: primary human keratinocytes with fibroblasts; actives raise or lower the signal
How it was run: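 Primary human keratinocyte plus foreskin fibroblast co-culture, dosed and measured at 24 h in 96-well plates. IL-1a level quantified by ELISA; bidirectional fit relative to DMSO.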

[7] = read-out: TIMP metallopeptidase inhibitor 2 (TIMP2), TIMP2 (gene 7077); assay: BSK_KF3CT_TIMP2: BioMAP Diversity Plus: KF3CT Assay for TIMP metallopeptidase inhibitor 2 (TIMP2) Biomarker Activity (AID 2283071); conditions: primary human keratinocytes with fibroblasts; actives raise or lower the signal
How it was run: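 Human primary keratinocyte/foreskin fibroblast co-culture dosed with chemical and sampled at 24 h. TIMP-2 levels quantified by ELISA; bidirectional fitting against DMSO negative control as baseline.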

[8] = read-out: urokinase plasminogen activator (uPA), PLAU (gene 5328); assay: BSK_KF3CT_uPA: BioMAP Diversity Plus: KF3CT Assay for urokinase plasminogen activator (uPA) Biomarker Activity (AID 2283075); conditions: primary human keratinocytes with fibroblasts; actives raise or lower the signal
How it was run: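 Primary human keratinocyte/foreskin fibroblast co-culture exposed to chemical; uPA measured by ELISA at 24 h. Bidirectional fit versus DMSO, with parallel SRB total-protein staining for cytotoxicity.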

CD40, CD40 (gene 958) = assay: BSK_LPS_CD40: BioMAP Diversity Plus: LPS Assay for CD40 Biomarker Activity (AID 2283076); conditions: primary human HUVEC with PBMC; actives raise or lower the signal
How it was run: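 In the LPS system of human endothelial cells with peripheral blood mononuclear cells, CD40 levels were read by ELISA 24 h post-treatment. Signal changes in either direction were fitted against the DMSO baseline, with parallel SRB protein staining.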

[9] = read-out: E-selectin (Homo sapiens) (UniProt P16581); assay: BSK_LPS_Eselectin: BioMAP Diversity Plus: LPS Assay for Eselectin Biomarker Activity (AID 2283077); conditions: primary human HUVEC with PBMC; actives raise or lower the signal
How it was run: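 E-selectin ELISA on LPS-stimulated endothelial cell/PBMC co-cultures, read 24 h post-treatment; gains and losses fitted against DMSO. Parallel SRB staining (0.1% SRB after 10% TCA fixation, 560 nm) flags overt cytotoxicity.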

[10] = read-out: Interleukin-8 (IL8), CXCL8 (gene 3576); assay: BSK_LPS_IL8: BioMAP Diversity Plus: LPS Assay for Interleukin-8 (IL8) Biomarker Activity (AID 2283078); conditions: primary human HUVEC with PBMC; actives raise or lower the signal
How it was run: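 ELISA read-out of IL-8 after 24 h chemical treatment of LPS-activated endothelial/PBMC human primary co-cultures. Changes either up or down relative to DMSO; overt cytotoxicity checked by sulforhodamine B staining in parallel wells.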

[11] = BSK_LPS_SRB: Viability Assessment in the BioMAP Diversity Plus: LPS Assay (AID 2283079); conditions: primary human HUVEC with PBMC;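 further: total protein by sulforhodamine B absorbance as a cytotoxicity measure; measured one day after compound addition; fitted in both directions against DMSO so loss or gain of signal counts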
How it was run: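 SRB viability endpoint: cells fixed with 10% TCA, stained with 0.1% SRB, read at 560 nm, 24 h post-dose. HUVEC/PBMC co-culture; signal change in either direction scored relative to DMSO.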

[12] = read-out: Interleukin-1 alpha (IL1a), IL1A (gene 3552); assay: BSK_LPS_IL1a: BioMAP Diversity Plus: LPS Assay for Interleukin-1 alpha (IL1a) Biomarker Activity (AID 2283080); conditions: primary human HUVEC with PBMC; actives raise or lower the signal
How it was run: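 Readout is IL-1a level by ELISA, 24 h post-dose, fitted as gain or loss relative to DMSO. System: LPS-activated human primary co-culture of vascular endothelium and peripheral blood mononuclear cells, with parallel SRB total-protein cytotoxicity.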

[13] = read-out: Monocyte Chemoattractant Protein-1 (MCP1), CCL2 (gene 6347); assay: BSK_LPS_MCP1: BioMAP Diversity Plus: LPS Assay for Monocyte Chemoattractant Protein-1 (MCP1) Biomarker Activity (AID 2283081); conditions: primary human HUVEC with PBMC; actives raise or lower the signal;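 on AC50: secreted MCP-1 protein quantified by ELISA in culture supernatant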
How it was run: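 Secreted MCP-1 read by ELISA at 24 h post-dosing in an LPS-activated co-culture of endothelial cells with peripheral blood mononuclear cells. Fits run in both directions, DMSO as baseline; parallel SRB staining tracks overt cytotoxicity.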

[14] = BSK_LPS_PGE2: BioMAP Diversity Plus: LPS Assay for Prostaglandin E2 (PGE2) Biomarker Activity (AID 2283082); conditions: primary human HUVEC with PBMC; actives raise or lower the signal;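 on AC50: secreted prostaglandin E2 measured by ELISA in LPS-stimulated co-culture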
How it was run: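 HUVEC plus PBMC co-culture stimulated with LPS; secreted PGE2 quantified by ELISA 24 h after chemical dosing. Activity fitted bidirectionally against DMSO as negative control and baseline; parallel SRB total-protein staining served as cytotoxicity check.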

[15] = read-out: Macrophage colony-stimulating factor (MCSF), CSF1 (gene 1435); assay: BSK_LPS_MCSF: BioMAP Diversity Plus: LPS Assay for Macrophage colony-stimulating factor (MCSF) Biomarker Activity (AID 2283083); conditions: primary human HUVEC with PBMC; actives raise or lower the signal
How it was run: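 Bidirectional fitting against DMSO was applied to M-CSF levels read by ELISA at 24 h post-dose. The system pairs human umbilical vein endothelium with peripheral blood mononuclear cells; parallel SRB staining tracked cytotoxicity.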

[16] = read-out: C-C motif chemokine 2 (Homo sapiens) (UniProt P13500); assay: BSK_KF3CT_MCP1: BioMAP Diversity Plus: KF3CT Assay for Monocyte Chemoattractant Protein 1 (MCP1/CCL2) Biomarker Activity (AID 2283073); conditions: primary human keratinocytes with fibroblasts; actives raise or lower the signal
How it was run: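 ELISA read-out of MCP-1, 24 h post-dose, in primary human skin keratinocytes co-cultured with fibroblasts. Parallel SRB staining monitors cytotoxicity; changes fitted both directions relative to DMSO.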

[17] = read-out: Transforming growth factor beta 1 (TGFb1), TGFB1 (gene 7040); assay: BSK_KF3CT_TGFb1: BioMAP Diversity Plus: KF3CT Assay for Transforming growth factor beta 1 (TGFb1) Biomarker Activity (AID 2283072); conditions: primary human keratinocytes with fibroblasts; actives raise or lower the signal
How it was run: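 Human keratinocyte plus foreskin fibroblast primary co-culture, dosed with chemical for 24 h. TGF-b1 quantified by ELISA. Activity fitted bidirectionally against DMSO negative control as baseline.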

[18] = read-out: Matrix Metallopeptidase 9 (MMP9), MMP9 (gene 4318); assay: BSK_KF3CT_MMP9: BioMAP Diversity Plus: KF3CT Assay for Matrix Metallopeptidase 9 (MMP9) Biomarker Activity (AID 2283074); conditions: primary human keratinocytes with fibroblasts; actives raise or lower the signal
How it was run: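 Human keratinocyte and foreskin fibroblast co-culture exposed to chemicals for 24 h; MMP9 biomarker measured by ELISA, bidirectional fitting relative to DMSO; cytotoxicity tracked by SRB total protein staining in parallel cultures.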

Measured: AC50

Chain of E-selectin (Homo sapiens) (P16581 whole entry, looked up): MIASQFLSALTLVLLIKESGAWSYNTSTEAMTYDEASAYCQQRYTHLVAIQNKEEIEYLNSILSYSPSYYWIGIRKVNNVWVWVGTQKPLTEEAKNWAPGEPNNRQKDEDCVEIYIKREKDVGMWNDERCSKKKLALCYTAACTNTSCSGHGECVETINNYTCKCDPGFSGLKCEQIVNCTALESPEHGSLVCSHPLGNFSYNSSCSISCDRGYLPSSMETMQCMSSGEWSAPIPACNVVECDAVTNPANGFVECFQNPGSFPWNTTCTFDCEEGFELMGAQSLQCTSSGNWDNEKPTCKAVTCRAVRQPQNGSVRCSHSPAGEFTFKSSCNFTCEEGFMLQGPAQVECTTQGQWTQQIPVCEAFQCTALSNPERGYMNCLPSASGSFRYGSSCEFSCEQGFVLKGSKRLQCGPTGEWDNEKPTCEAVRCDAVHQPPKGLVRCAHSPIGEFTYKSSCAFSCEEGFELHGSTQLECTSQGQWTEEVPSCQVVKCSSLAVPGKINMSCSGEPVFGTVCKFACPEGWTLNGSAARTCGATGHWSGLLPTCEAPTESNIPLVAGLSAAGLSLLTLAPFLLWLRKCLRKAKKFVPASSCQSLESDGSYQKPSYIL

OCCCCO
not listed: [16] | [17] | [18]
inactive: all other assays above

Oc1cccc(-c2ccccc2)c1
active: [6] 20 µM | [7] 35 µM | CD40, CD40 (gene 958) 20 µM | [9] 32.5 µM | [11] 29.8 µM | [13] 4.9 µM | [14] 8.25 µM
not listed: [17] | [18]
inactive: all other assays above

Cc1cc(C)cc(C)c1
not listed: [17] | [18]
inactive: all other assays above

N#Cc1cccnc1
not listed: [18]
inactive: all other assays above

O=C(O)COc1cc(Cl)c(Cl)cc1Cl
not listed: [18]
inactive: all other assays above

O=[N+]([O-])c1ccc(Nc2ccccc2)cc1
not listed: [17]
inactive: all other assays above
